Data: PubChem BioAssay (Tox21)
Inconclusive results are not listed. Active and inactive are the calls of the source. Unless noted, the call rests on the fitted dose curve; in most records, active means well fitted curve in the direction sought with a large enough effect in the repeat runs; inconclusive means weak or mixed curves; inactive means no such curve, though single readings can be large; an effect the other way counts as inactive or inconclusive.

Experiments:
[1] = qHTS assay to identify small molecule antagonists of the progesterone receptor (PR) signaling pathway - cell viability counter screen (AID 1346798); further: nearly all actives have a fitted effect of over 50% in size; further: potency means the concentration at half of the fitted maximal effect;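 on activity change, negative = cytotoxicity: HEK293T PR-UAS-bla cells stimulated with the agonist R5020; series mostly up to about 92 µM; on the % scale 0 is the no-effect control and ±100 the full control effect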
How it was run: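 HEK293T PR-UAS-bla, 2% charcoal-stripped FBS; 4 hr pre-plate; cpd + R5020, 16 h 37C; LiveBLAzer read first; then CellTiter-Glo 30 min RT, luminescence.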

[2] = qHTS assay to identify small molecule agonists of the progesterone receptor (PR) signaling pathway - cell viability counter screen (AID 1346799; calls by dose curve; further: nearly all actives have a fitted effect of over 45% in size; further: potency means the concentration at half of the fitted maximal effect)
How it was run: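 Luminescence from CellTiter-Glo, added after the beta-lactamase FRET read in the same wells, gave cytotoxicity in PR-UAS-bla HEK293T cells treated with compounds for 16 hr at 37C.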

[3] = qHTS assay to identify small molecule antagonists of the TGF-beta/Smad signaling pathway - cell viability counter screen (AID 1346824); further: on the % scale 0 is the no-effect control and ±100 the full control effect; nearly all actives have a fitted effect of over 50% in size
How it was run: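 Cytotoxicity counter-screen run in the same wells as the beta-lactamase Smad reporter read: CellTiter-Glo luminescence after 30 min at room temperature. HEK 293T SBE-bla cells had 5 hr compound exposure at 37 C with TGF-beta1 (0.25 ng/mL stock).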

[4] = qHTS assay to identify small molecule agonists of the TGF-beta/Smad signaling pathway - cell viability counter screen (AID 1346829); further: top concentration of the series differs between compounds; on the % scale 0 is the no-effect control and ±100 the full control effect; nearly all actives have a fitted effect of over 45% in size
How it was run: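 In parallel with the Smad reporter read, viability of HEK 293T cells stably carrying SBE-bla is quantified by ATP luminescence following 5 hr compound treatment.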

[5] = qHTS assay to identify small molecule agonists of the TGF-beta/Smad signaling pathway (AID 1346859; active means well fitted activation curve with a large enough effect in the signal ratio in the repeat runs, not every such curve was filed as active; the % refers to the signal ratio; further: series mostly up to about 77 µM; on the % scale 0 is the no-effect control and ±100 the full control effect)
How it was run: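 SBE-bla HEK 293T, 4,000 cells/well, plated o/n; cpd in DMSO, 5 hr, 37 C/5% CO2; B/G FRET substrate 2 hr RT; ex 405, em 460/530 nm.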

[6] = Human pregnane X receptor (PXR) small molecule agonists, qHTS cell viability counter screen (AID 1346977); further: nearly all actives have a fitted effect of over 50% in size; further: potency means the concentration at half of the fitted maximal effect
How it was run: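 PXR-Luc HepG2, 2,000 cells/well, 5% charcoal-stripped FBS; 5hr settle; cpd 24hr, 37C/5% CO2; CellTiter-Fluor at 23hr, read 1hr later (fluorescence).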

[7] = Caspase-3/7 induction in HepG2 cells by small molecules, qHTS assay (AID 1346978); further: on the % scale 0 is the no-effect control and ±100 the full control effect; nearly all actives have a fitted effect of over 15% in size
How it was run: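 Caspase-3/7 induction was measured by Caspase-Glo 3/7 luminescence (30 min, room temperature) after a 17 hr compound exposure of wild-type HepG2 cells seeded at 2,000 per well and pre-incubated 5 hr.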

[8] = Caspase-3/7 induction in CHO-K1 cells by small molecules, qHTS cell viability counter screen (AID 1346979); further: on the % scale 0 is the no-effect control and ±100 the full control effect; nearly all actives have a fitted effect of over 35% in size
How it was run: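 Cells (CHO-K1, wild type) are plated at 1,500 per well and incubated 5hr. Test compounds in DMSO are then pinned in, followed by 16hr at 37C and 5% CO2. Viability is read by CellTiter-Fluor fluorescence after 1hr.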

[9] = Caspase-3/7 induction in CHO-K1 cells by small molecules, qHTS assay (AID 1346980); further: on the % scale 0 is the no-effect control and ±100 the full control effect; nearly all actives have a fitted effect of over 15% in size
How it was run: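 Luminescent Caspase-Glo 3/7 read (30min, room temperature) quantified apoptosis induction. Cells were wild-type CHO-K1, treated with compound for 17hr at 37 C and 5% CO2.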

[10] = Caspase-3/7 induction in HepG2 cells by small molecules, qHTS cell viability counter screen (AID 1346981); further: series mostly up to about 92 µM; on the % scale 0 is the no-effect control and ±100 the full control effect; nearly all actives have a fitted effect of over 30% in size
How it was run: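 Counter screen for cytotoxicity: HepG2 exposed 16 hr to compounds, then CellTiter-Fluor viability signal (fluorescence, 1 hr reagent incubation).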

[11] = biological target: Cytochrome P450 2D6 (Homo sapiens) (UniProt P10635); experiment: Cytochrome P450 Family 2 Subfamily D Member 6 (CYP2D6) small molecule antagonists: luciferase reporter qHTS assay (AID 1671196); further: nearly all actives have a fitted effect of over 50% in size; further: potency means the concentration at half of the fitted maximal effect
How it was run: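 Inhibition of CYP2D6 was gauged by loss of luminescence, since light produced tracks the luciferin generated from a proluciferin substrate. A 10 min room-temperature preincubation preceded 1 h NADPH-supported turnover.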

[12] = biological target: Cytochrome P450 2C19 (Homo sapiens) (UniProt P33261); experiment: Cytochrome P450 Family 2 Subfamily C Member 19 (CYP2C19) small molecule antagonists: luciferase reporter qHTS assay (AID 1671197); further: nearly all actives have a fitted effect of over 65% in size; further: potency means the concentration at half of the fitted maximal effect
How it was run: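 Compounds were tested on CYP2C19 activity via proluciferin conversion to luciferin. The 37C, 1 h reaction followed NADPH addition; detection reagent stopped it.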

[13] = biological target: Cytochrome P450 2C9 (Homo sapiens) (UniProt P11712); experiment: Cytochrome P450 Family 2 Subfamily C Member 9 (CYP2C9) small molecule antagonists: luciferase reporter qHTS assay (AID 1671198); further: nearly all actives have a fitted effect of over 50% in size; further: potency means the concentration at half of the fitted maximal effect
How it was run: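 Enzyme-substrate mix preincubated with compound 10 min at room temperature; reaction started with NADPH regeneration solution, 1 h 37C. Luminescent luciferin product read after 20 min detection reagent.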

[14] = biological target: Nuclear receptor subfamily 1 group I member 2 (Homo sapiens) (UniProt O75469); experiment: Human pregnane X receptor (PXR) small molecule agonists, qHTS assay (AID 1346982); further: nearly all actives have a fitted effect of over 35% in size; further: potency means the concentration at half of the fitted maximal effect
How it was run: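 Luminescence (ONE-Glo, 30 min RT) after 24 hr compound exposure of PXR-Luc HepG2 cells; cells rested 5 hr post-plating in 5% charcoal-stripped FBS medium.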

[15] = biological target: Cytochrome P450 1A2 (Homo sapiens) (UniProt P05177); experiment: Cytochrome P450 Family 1 Subfamily A Member 2 (CYP1A2) small molecule antagonists: luciferase reporter qHTS assay (AID 1671199); further: nearly all actives have a fitted effect of over 50% in size; further: potency means the concentration at half of the fitted maximal effect
How it was run: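 Signal from luciferin formed by CYP1A2 from a proluciferin substrate is read as luminescence, expressed in relative luminescence units. Compounds sit with enzyme 10 min, NADPH-driven reaction runs 1 h, all at room temperature.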

[16] = biological target: Thyrotropin-releasing hormone receptor (Homo sapiens) (UniProt P34981); experiment: qHTS assay to identify small molecule antagonists of the thyrotropin-releasing hormone receptor (TRHR) signaling pathway (AID 1346877; active means well fitted inhibition curve with a large enough effect in the repeat runs, not every such curve was filed as active; further: series mostly up to about 51 µM; on the % scale 0 is the no-effect control and ±100 the full control effect)
How it was run: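 In this cell-based calcium flux format, HEK293 cells expressing TRHR received test compound for 5 min before the agonist TRH (1 nM final). Dye loading lasted 2 h at 37 °C.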

[17] = biological target: Nuclear receptor subfamily 1 group I member 2 (Homo sapiens) (UniProt O75469); experiment: CYP3A4 induction through human pregnane X receptor (PXR) by small molecules, qHTS assay (AID 1346984); further: potency means the concentration at half of the fitted maximal effect; nearly all actives have a fitted effect of over 40% in size
How it was run: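 DPX-2 reporter cells; 24h cpd, 37C; Luciferin-IPA 3uM final x3h; One-Glo 30 min RT; lumi read.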

[18] = biological target: Thyrotropin-releasing hormone receptor (Homo sapiens) (UniProt P34981); experiment: qHTS assay to identify small molecule agonists of the thyrotropin-releasing hormone receptor (TRHR) signaling pathway (AID 1346891; calls by dose curve; further: series mostly up to about 58 µM; on the % scale 0 is the no-effect control and ±100 the full control effect)
How it was run: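 Intracellular calcium rise, read as fluorescence every second for 3 min, served as the agonist signal in dye-loaded HEK293 cells expressing TRHR; each compound ran at 15 concentrations in triplicate.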

[19] = biological target: Nuclear receptor subfamily 1 group I member 2 (Rattus norvegicus) (UniProt Q9R1A7); experiment: Rat pregnane X receptor (rPXR) activation by small molecules, qHTS assay (AID 1346983); details: rPXR luciferase reporter cells, One-Glo luminescence, 24 h; max activation: active compounds read high; further: on the % scale 0 is the no-effect control and ±100 the full control effect; nearly all actives have a fitted effect of over 20% in size
How it was run: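 Luminescent readout (One-Glo luciferase, 30 min room temperature) followed 24 hr compound treatment at 37 C of rPXR cells plated 2,000 per well and preincubated 5hr; qHTS format with compounds delivered in DMSO.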

[20] = biological target: Nuclear receptor subfamily 1 group I member 2 (Homo sapiens) (UniProt O75469); experiment: Human pregnane X receptor (PXR) activation by small molecules, qHTS assay (AID 1346985); further: potency means the concentration at half of the fitted maximal effect; nearly all actives have a fitted effect of over 40% in size
How it was run: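 DPX-2 cells (HepG2 co-transfected with a PXR response element and a CYP3A4-promoter luciferase construct) were seeded at 2,000 per well, rested 5 hr at 37C, then exposed to DMSO-dissolved compounds for 24 hr. Activation was read as luciferase luminescence.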

Chain of Cytochrome P450 1A2 (Homo sapiens) (P05177 whole entry, looked up): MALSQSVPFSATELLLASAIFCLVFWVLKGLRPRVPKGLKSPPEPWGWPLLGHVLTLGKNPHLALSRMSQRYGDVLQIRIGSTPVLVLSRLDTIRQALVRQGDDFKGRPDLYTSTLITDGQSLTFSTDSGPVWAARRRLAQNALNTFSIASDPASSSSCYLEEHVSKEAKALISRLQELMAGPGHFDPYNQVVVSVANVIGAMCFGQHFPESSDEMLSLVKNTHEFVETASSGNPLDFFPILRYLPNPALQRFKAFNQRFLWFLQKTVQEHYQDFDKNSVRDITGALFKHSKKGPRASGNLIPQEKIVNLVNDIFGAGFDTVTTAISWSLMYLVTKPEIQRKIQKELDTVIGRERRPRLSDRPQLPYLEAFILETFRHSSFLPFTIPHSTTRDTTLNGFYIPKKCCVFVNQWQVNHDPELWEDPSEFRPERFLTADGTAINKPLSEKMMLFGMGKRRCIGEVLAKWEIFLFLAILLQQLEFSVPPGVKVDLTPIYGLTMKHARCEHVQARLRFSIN
Chain of Cytochrome P450 2D6 (Homo sapiens) (P10635 whole entry, looked up): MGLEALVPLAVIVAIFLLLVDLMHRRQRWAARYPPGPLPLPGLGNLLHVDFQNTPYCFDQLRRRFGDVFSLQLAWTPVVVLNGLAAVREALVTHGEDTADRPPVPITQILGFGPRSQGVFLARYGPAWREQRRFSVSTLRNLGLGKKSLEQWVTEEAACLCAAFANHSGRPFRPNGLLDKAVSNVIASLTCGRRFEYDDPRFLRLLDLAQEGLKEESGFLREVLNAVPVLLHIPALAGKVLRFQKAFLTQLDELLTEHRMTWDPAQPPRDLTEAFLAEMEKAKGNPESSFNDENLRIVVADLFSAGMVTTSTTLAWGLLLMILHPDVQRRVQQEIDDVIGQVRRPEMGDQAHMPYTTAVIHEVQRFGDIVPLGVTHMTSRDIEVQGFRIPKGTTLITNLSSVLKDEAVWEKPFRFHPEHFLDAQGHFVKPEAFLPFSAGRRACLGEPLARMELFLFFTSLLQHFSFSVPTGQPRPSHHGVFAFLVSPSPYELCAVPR
Chain of Cytochrome P450 2C19 (Homo sapiens) (P33261 whole entry, looked up): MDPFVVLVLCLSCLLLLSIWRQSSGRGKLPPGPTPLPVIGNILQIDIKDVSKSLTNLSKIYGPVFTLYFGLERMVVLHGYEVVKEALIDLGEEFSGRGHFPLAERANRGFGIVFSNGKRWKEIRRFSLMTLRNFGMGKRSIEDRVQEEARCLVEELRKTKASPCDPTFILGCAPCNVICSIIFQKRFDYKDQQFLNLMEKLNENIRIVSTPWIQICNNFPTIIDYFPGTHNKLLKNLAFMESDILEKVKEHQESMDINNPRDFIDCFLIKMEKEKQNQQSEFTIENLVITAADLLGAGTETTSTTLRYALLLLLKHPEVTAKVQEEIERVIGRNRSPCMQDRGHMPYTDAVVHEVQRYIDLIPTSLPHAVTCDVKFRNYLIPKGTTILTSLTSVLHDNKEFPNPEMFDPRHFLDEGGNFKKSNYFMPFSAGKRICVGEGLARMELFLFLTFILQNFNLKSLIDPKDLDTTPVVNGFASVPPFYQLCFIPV
Chain of Cytochrome P450 2C9 (Homo sapiens) (P11712 whole entry, looked up): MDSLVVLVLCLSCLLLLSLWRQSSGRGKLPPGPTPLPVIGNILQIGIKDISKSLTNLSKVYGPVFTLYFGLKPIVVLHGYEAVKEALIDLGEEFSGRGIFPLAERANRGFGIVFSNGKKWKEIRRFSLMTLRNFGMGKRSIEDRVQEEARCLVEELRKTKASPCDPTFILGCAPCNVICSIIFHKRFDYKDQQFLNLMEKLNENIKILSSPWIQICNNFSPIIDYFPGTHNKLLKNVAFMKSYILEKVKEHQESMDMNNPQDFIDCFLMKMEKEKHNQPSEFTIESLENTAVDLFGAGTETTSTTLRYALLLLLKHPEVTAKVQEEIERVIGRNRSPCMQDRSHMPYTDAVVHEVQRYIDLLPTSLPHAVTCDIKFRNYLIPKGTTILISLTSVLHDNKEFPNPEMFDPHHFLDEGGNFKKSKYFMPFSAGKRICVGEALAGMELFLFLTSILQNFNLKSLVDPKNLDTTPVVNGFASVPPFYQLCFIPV
Chain of Nuclear receptor subfamily 1 group I member 2 (Homo sapiens) (O75469 whole entry, looked up): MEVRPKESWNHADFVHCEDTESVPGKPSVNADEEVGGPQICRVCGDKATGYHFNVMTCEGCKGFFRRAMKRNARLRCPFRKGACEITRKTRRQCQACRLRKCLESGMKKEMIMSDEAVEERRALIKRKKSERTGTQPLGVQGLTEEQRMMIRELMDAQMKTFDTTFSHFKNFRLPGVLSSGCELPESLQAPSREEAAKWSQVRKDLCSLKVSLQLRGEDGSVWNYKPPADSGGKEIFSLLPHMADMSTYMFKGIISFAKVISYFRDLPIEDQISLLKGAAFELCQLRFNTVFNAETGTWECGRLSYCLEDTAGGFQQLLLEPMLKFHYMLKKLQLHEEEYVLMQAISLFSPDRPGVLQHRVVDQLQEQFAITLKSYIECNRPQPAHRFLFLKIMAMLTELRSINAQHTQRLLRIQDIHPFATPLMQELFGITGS
Chain of Thyrotropin-releasing hormone receptor (Homo sapiens) (P34981 whole entry, looked up): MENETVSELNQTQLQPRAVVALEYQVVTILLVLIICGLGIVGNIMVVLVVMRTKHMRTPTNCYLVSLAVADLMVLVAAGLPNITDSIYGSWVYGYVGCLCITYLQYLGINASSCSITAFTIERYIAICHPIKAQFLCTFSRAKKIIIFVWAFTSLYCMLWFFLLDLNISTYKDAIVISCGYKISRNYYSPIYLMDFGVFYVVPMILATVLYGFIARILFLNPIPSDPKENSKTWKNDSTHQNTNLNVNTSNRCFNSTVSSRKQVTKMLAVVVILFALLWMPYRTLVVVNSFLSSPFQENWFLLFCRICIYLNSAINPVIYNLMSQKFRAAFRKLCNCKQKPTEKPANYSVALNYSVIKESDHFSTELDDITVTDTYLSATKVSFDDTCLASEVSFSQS
Chain of Nuclear receptor subfamily 1 group I member 2 (Rattus norvegicus) (Q9R1A7 whole entry, looked up): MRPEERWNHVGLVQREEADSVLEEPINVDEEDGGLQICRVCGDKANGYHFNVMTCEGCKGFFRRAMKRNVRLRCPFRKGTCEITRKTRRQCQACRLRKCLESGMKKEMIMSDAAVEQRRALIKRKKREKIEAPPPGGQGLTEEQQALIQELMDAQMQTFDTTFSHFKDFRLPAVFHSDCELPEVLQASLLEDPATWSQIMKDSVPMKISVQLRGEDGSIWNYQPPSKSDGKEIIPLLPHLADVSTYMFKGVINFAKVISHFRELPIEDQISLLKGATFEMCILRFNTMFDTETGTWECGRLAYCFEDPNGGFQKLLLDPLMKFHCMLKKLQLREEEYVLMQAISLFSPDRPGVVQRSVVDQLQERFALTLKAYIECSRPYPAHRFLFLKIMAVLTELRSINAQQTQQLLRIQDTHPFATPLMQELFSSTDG

CC(C)=C1CC[C@@H](C)CC1=O
inactive: Potency [1] | Potency [2] | Potency [3] | Potency [4] | Potency [5] | Potency [6] | Potency [7] | Potency [8] | Potency [9] | Potency [10] | Potency [11] | Potency [12] | Potency [13]

CC1(C)C(=O)N(Br)C(=O)N1Br
inactive: Potency [1] | Potency [2] | Potency [3] | Potency [4] | Potency [5] | Potency [6] | Potency [7] | Potency [8] | Potency [9] | Potency [14] | Potency [12] | Potency [15]

CC(CN(C)C)CN1c2ccccc2CCc2ccccc21 (stereo not given)
active: Potency [1] 21.1 µM | Potency [2] 16.8 µM | Potency [14] 23.7 µM | Potency [17] 8.91 µM | Potency [11] 3.09 µM
inactive: Potency [3] | Potency [4] | Potency [16] | Potency [9] | Potency [13] | Potency [15]

CC(C)=CC1CC(C)CCO1 (stereo not given)
inactive: Potency [1] | Potency [2] | Potency [3] | Potency [5] | Potency [16] | Potency [18] | Potency [6] | Potency [7] | Potency [9] | Potency [10] | Potency [14] | Potency [11] | Potency [12] | Potency [13] | Potency [15]

CC(=O)C=O
inactive: Potency [1] | Potency [2] | Potency [3] | Potency [4] | Potency [5] | Potency [6] | Potency [7] | Potency [8] | Potency [9] | Potency [10] | Potency [14] | Potency [11] | Potency [12] | Potency [15]

CCN1CCN(c2cc(-c3ccc(F)cc3)c3c(n2)CCCCCC3)CC1
active: Potency [11] 6.74 µM
inactive: activity change, negative = cytotoxicity [1] 1.1% [at 18.9 µM] | activity change, negative = cytotoxicity [2] 2.26% [at 19 µM] | viability change, negative = cytotoxic [3] 0.113% [at 15.8 µM] | activation [5] -2.06% [at 15.8 µM] | activity, negative = inhibition [16] 1.24% [at 10.5 µM] | activation [18] 0.262% [at 11.8 µM] | activity change, negative = cytotoxicity [6] 0.184% [at 19 µM] | caspase activation [7] 0.316% [at 19 µM] | activity change, negative = cytotoxicity [8] 0.368% [at 19 µM] | caspase-3/7 activation [9] 1.46% [at 19 µM] | activity change, negative = cytotoxicity [10] -1.31% [at 19 µM] | activation [14] -23.7% [at 19 µM] | activity change, negative = inhibition [12] -2.56% [at 23.6 µM] | activity change, negative = inhibition [13] -5.46% [at 23.6 µM]

C=C/C=C/C=C/CCCCC
inactive: activity change, negative = cytotoxicity [1] 13.8% [at 18.9 µM] | activity change, negative = cytotoxicity [2] -2.82% [at 19 µM] | viability change, negative = cytotoxic [3] -6.86% [at 15.8 µM] | activity change, negative = cytotoxicity [4] -1.35% [at 15.8 µM] | activation [5] -2.28% [at 15.8 µM] | activity change, negative = cytotoxicity [6] 3.3% [at 19 µM] | caspase activation [7] -0.0295% [at 19 µM] | activity change, negative = cytotoxicity [8] -1.73% [at 19 µM] | caspase-3/7 activation [9] 0.387% [at 19 µM] | activity change, negative = cytotoxicity [10] -1.07% [at 19 µM] | activation [14] 9.15% [at 19 µM] | activity change, negative = inhibition [11] -25.6% [at 23.6 µM] | activity change, negative = inhibition [15] -9.41% [at 23.6 µM]
active: Potency [13] 16.9 µM

CC(C)CCOCCC(C)C
inactive: Potency [1] | Potency [2] | Potency [3] | Potency [4] | Potency [5] | Potency [6] | Potency [8] | Potency [9] | Potency [10] | Potency [14] | Potency [13] | Potency [15]

CCCCN(C)C
inactive: Potency [1] | Potency [2] | Potency [3] | Potency [5] | Potency [16] | Potency [18] | Potency [6] | Potency [7] | Potency [8] | Potency [9] | Potency [10] | Potency [14] | Potency [11] | Potency [12] | Potency [15]

Cc1cccc(N(C)C)c1
inactive: Potency [1] | Potency [2] | Potency [3] | Potency [4] | Potency [5] | Potency [6] | Potency [7] | Potency [8] | Potency [9] | Potency [10] | Potency [14] | Potency [11] | Potency [13] | Potency [15]

CNCC[C@H](Oc1cccc2ccccc12)c1cccs1
inactive: Potency [3] | Potency [5] | Potency [16] | Potency [18] | Potency [9]
active: Potency [1] 23.7 µM | Potency [2] 21.1 µM | Potency [6] 29.8 µM

CN(Cc1cc(Br)cc(Br)c1N)C1CCCCC1
inactive: Potency [1] | Potency [3] | Potency [4] | Potency [5] | Potency [16] | Potency [18] | Potency [7] | Potency [8] | Potency [9] | Potency [10] | max activation [19] -3.03%
active: Potency [14] 13.3 µM | Potency [17] 14.1 µM | Potency [20] 8.91 µM | Potency [11] 0.0078 µM | Potency [12] 4.36 µM | Potency [15] 32.3 µM
